This passage reports Inhibition results from ChEMBL document CHEMBL4513141, “CO-ADD screening of NIH (USA) - Clinical Collection” (2021).

Entries with a potency or affinity are not part of this list.

The subject of one assay is Staphylococcus aureus. Conditions: Concentration 20 uM; ASSAY_TEST Inhibition of Bacterial Growth; detection method Absorption (OD600); MEDIA CAMHB; plate type 384well; NBS; CORNING #3640; time 18 hr.
The subject of another assay is Escherichia coli. The note with it: Concentration 20 uM; ASSAY_TEST Inhibition of Bacterial Growth; detection method Absorption (OD600); MEDIA CAMHB; plate type 384well; NBS; CORNING #3640; time 18 hr.

Take `Cl.NCC(O)c1ccc(O)c(O)c1` (centres undefined): the Inhibition is 10.44% with Staphylococcus aureus and 0.24% in the assay on Escherichia coli.
Consider `CNCCC(Oc1ccc(C(F)(F)F)cc1)c1ccccc1.Cl` (centres undefined) [FLUOXETINE HYDROCHLORIDE], for which the Inhibition came out at 15.46% in the assay on Staphylococcus aureus and 2.53% in the assay on Escherichia coli.
For `COc1ccc(CCN)cc1OC` the same measures were 8.89% and -3.33%.
Consider `C[C@]12CC[C@H]3[C@@H](CCC4=CC(=O)CC[C@@]43C)[C@@H]1CC[C@@H]2O` [TESTOSTERONE], for which the Inhibition is -3.69% in the assay on Staphylococcus aureus and -8.96% in the assay with Escherichia coli.
As for `CC[C@@H]1/C=C/C=C/C[C@H](C)[C@@H](O)[C@](C)(O)C(=O)[C@H](C)[C@@H](O)[C@H](C)C(=O)[C@H](C)[C@@H](O)[C@H](C)/C=C/C(=O)O[C@H]2[C@@H](C)[C@@H](CC1)O[C@@]1(CC[C@@H](C)[C@@H](C[C@H](C)O)O1)[C@@H]2C`, the Inhibition in the assay with Staphylococcus aureus is given as 9.12%; with Escherichia coli, 0.23%.
As for `C[C@H](CCC(=O)O)[C@H]1CC[C@H]2[C@@H]3[C@@H](O)C[C@@H]4C[C@H](O)CC[C@]4(C)[C@H]3CC[C@]12C` [URSODIOL], the Inhibition came to 5.15% in the assay with Staphylococcus aureus and 2.26% in the assay on Escherichia coli.
Turning to `c1ccc2c3c([nH]c2c1)CNCC3` [TRYPTOLINE], the Inhibition was 7.42% with Staphylococcus aureus and 3.55% with Escherichia coli.
For `CN(C)C(=O)C(CCN1CCC(O)(c2ccc(Cl)cc2)CC1)(c1ccccc1)c1ccccc1.Cl` [LOPERAMIDE HYDROCHLORIDE], the results for the Inhibition with Staphylococcus aureus and in the assay with Escherichia coli were 6.46% and 2.77%, respectively.
Regarding `Cl.N=C(N)NC(=O)c1nc(Cl)c(N)nc1N.O.O` [AMILORIDE HYDROCHLORIDE], the Inhibition with Staphylococcus aureus is on record as 11.17%; with Escherichia coli it was 2.12%.
Regarding `Cl.NCCc1ccc(O)c(O)c1` [DOPAMINE HYDROCHLORIDE], the Inhibition in the assay on Staphylococcus aureus is listed as 8.23%; in the assay on Escherichia coli it was -5.62%.
With `NCCc1ccccn1`, the Inhibition is on record as 1.79% in the assay on Staphylococcus aureus and 8.78% in the assay on Escherichia coli.
Turning to `CC[N+](C)(C)c1cccc(O)c1.[Cl-]` [EDROPHONIUM CHLORIDE], the Inhibition is on record as 15.74% with Staphylococcus aureus and 2.93% in the assay with Escherichia coli.
`COCCCOc1ccnc(C[S+]([O-])c2nc3ccccc3[nH]2)c1C` (centres undefined) [RABEPRAZOLE]: the results for the Inhibition in the assay with Staphylococcus aureus and with Escherichia coli were 10.37% and 7.16%, respectively.
As for `CNC(=O)Oc1ccc2c(c1)[C@]1(C)CCN(C)C1N2C.CNC(=O)Oc1ccc2c(c1)[C@]1(C)CCN(C)C1N2C.O=S(=O)(O)O` (some centres undefined), the Inhibition is recorded as 12.91% in the assay with Staphylococcus aureus and -3.79% in the assay with Escherichia coli.
For `Nc1nc(F)nc2c1ncn2[C@@H]1O[C@H](CO)[C@@H](O)[C@@H]1O` [FLUDARABINE] the same measures were 11.26% and 42.2%.
For `C#C[C@]1(O)CC[C@H]2[C@@H]3CCC4=CC(=O)CC[C@@H]4[C@H]3CC[C@@]21C` [NORETHINDRONE] the same measures were -0.74% and 4.04%.
Regarding `Cc1cc(NS(=O)(=O)c2ccc(N)cc2)no1` [SULFAMETHOXAZOLE], the figures for the Inhibition with Staphylococcus aureus and with Escherichia coli were -14.52% and 28.59%, respectively.
`COc1ccc2[nH]cc(C3=CCNCC3)c2c1.COc1ccc2[nH]cc(C3=CCNCC3)c2c1.O=C(O)CCC(=O)O`: the Inhibition is recorded as 16.86% in the assay on Staphylococcus aureus and 5.51% with Escherichia coli.
For `CS(=O)(=O)O.O=C(O[C@@H]1C[C@@H]2C[C@H]3C[C@H](C1)N2CC3=O)c1c[nH]c2ccccc12`, the Inhibition in the assay on Staphylococcus aureus is on record as 5.34%; in the assay on Escherichia coli, 6.66%.
With `CC(C)CC(N(C)C)C1(c2ccc(Cl)cc2)CCC1` (centres undefined) [SIBUTRAMINE], the Inhibition in the assay on Staphylococcus aureus is 0.87%; with Escherichia coli, 6.8%.
Take `Cc1ccc(-c2nc3ccc(C)cn3c2CC(=O)N(C)C)cc1.Cc1ccc(-c2nc3ccc(C)cn3c2CC(=O)N(C)C)cc1.O=C(O)C(O)C(O)C(=O)O` [ZOLPIDEM TARTRATE]: the values for the Inhibition in the assay with Staphylococcus aureus and in the assay on Escherichia coli were 4.54% and -2.63%, respectively.
As for `Br.CN1[C@@H]2CC(OC(=O)[C@H](CO)c3ccccc3)C[C@H]1[C@@H]1O[C@@H]12.O.O.O` (some centres undefined), in the assay with Staphylococcus aureus, the Inhibition worked out at 15.22%.
As to `Br.COc1ccc2c3c1O[C@H]1C[C@@H](O)C=C[C@@]31CCN(C)C2` [GALANTAMINE HYDROBROMIDE], the Inhibition in the assay with Staphylococcus aureus is recorded as 13.66%; in the assay with Escherichia coli, 3.62%.
For `C[C@]12CC(C=O)=C(O)C[C@@H]1CC[C@@H]1[C@@H]2CC[C@@]2(C)[C@H]1CC[C@]2(C)O`, in that order: 4.66% and 7.86%.
For `C=C(C)[C@@H]1[C@H]2OC(=O)[C@@H]1[C@]1(O)C[C@H]3O[C@]34C(=O)O[C@H]2[C@]14C.CC(C)(O)[C@@H]1[C@H]2OC(=O)[C@@H]1[C@]1(O)C[C@H]3O[C@]34C(=O)O[C@H]2[C@]14C`, the values for the Inhibition with Staphylococcus aureus and in the assay with Escherichia coli were 10.5% and 5.19%, respectively.

What is called Inhibition is the change of the read-out against control, counted positive when it falls.
